{"source": "PubChem BioAssay (NCI)", "note": "Where “and” joins values, the source holds several entries; their conditions need not be identical. Identical values can stand only once. Compounds without any hit were thinned out: in the full panel of roughly 83,000, 20% have a hit.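 Testing used 96-well plates and a 48-hour single-concentration exposure. Example: -40 means 40% of the starting cells died.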 Unmarked numbers belong to inactive results.", "data": [{"tested_on": "IGROV1 ovarian", "assay": "NCI-60 one-dose screen, 48 h (100 = growth as untreated, 0 = no growth, -100 = all killed)", "settings": "10 µM unless noted", "experimental": "Growth inhibition of the IGROV1 human tumor cell line is measured as a screen for anti-cancer activity. Cells are grown in 96 well plates and exposed to the test compound for 48 hours. Compounds are tested at a single concentration, which is 10^-5 M for most compounds. The reported endpoint is percent growth (GI% or GIPRCNT), where numbers from 0 - 100% represent growth inhibition, and numbers from -100% - 0 represent cell death. For example, a value of 40 represents 60% growth inhibition. A value of 0 means no net growth occurred over the course of the experiment. A value of -40 indicates 40% of cells at the beginning of the experiment died by the end of the experiment. A value of -100 means all cells are dead at the end of the experiment.\nNCI-60 Human Tumor Cell Lines Screen was performed using the standard one-dose NCI protocol, which is described in more detail at https://dtp.cancer.gov/discovery_development/nci-60/default.htm.\nCompounds with GIPRCNT values below 10 were considered active. Activity score was based on GIPRCNT using the following formula: […]\nScore is 0 for GIPRCNT values of 100 or above, 50 for GIPRCNT values of 0, and 100 for GIPRCNT values of -100.", "values": [{"smiles": "COC(=O)C(Cc1cn(C(C)=O)c2ccccc12)P(=O)(OC)OC", "note": "(stereo not given)", "growth": "113%"}, {"smiles": "COc1ccc(C(=O)C(O)c2ccc(OC)cc2)cc1", "note": "(stereo not given)", "growth": "102% and 110%"}, {"smiles": "Clc1ccc(/C=C/c2ccc3ccccc3n2)cc1", "growth": "52.6% and 27.6% and 75.1%"}, {"smiles": "CC(C)(C)OC(=O)CC1(O)CCCCC1", "growth": "114%"}, {"smiles": "C/C(CC(C)C)=N/NC(N)=S", "growth": "97.4%"}, {"smiles": "O=C(OCc1ccccc1)c1ccccc1", "growth": "120% and 87.4%"}, {"smiles": "O=C1c2ccccc2C(c2ccccc2)C1c1ccccc1", "note": "(stereo not given)", "growth": "91.1%"}, {"smiles": "C/C(=C\\c1ccccc1)C(O)C(=O)c1nc2ccc([N+](=O)[O-])cc2[nH]c1=O", "note": "(stereo not given)", "growth": "102%"}, {"smiles": "CC1(C)CC(=O)NC1=O", "growth": "110%"}, {"smiles": "O=C(NC(=O)c1ccc(F)c(Cl)c1)NC1CC1", "growth": "113% and 109%"}, {"smiles": "COc1ccc2oc3cc(NCCN(C)C)ccc3c(=O)c2c1", "growth": "90.3% and 88.4%"}, {"smiles": "NC(=O)Cc1nc(O)cc(=O)[nH]1", "growth": "109%"}, {"smiles": "COc1cc2oc3cc(=O)cc4oc(-c5ccccc5)cc(c2c2c1CCC(c1ccccc1)O2)c43", "note": "(stereo not given)", "growth": "70.3%"}, {"smiles": "CCN(CC)Cc1cc2[nH]c3c4ccc(Cl)cc4ncc3c2cc1OC", "growth": "293% and 63.1%"}, {"smiles": "CC(NC(=O)CCl)c1ccccc1", "note": "(stereo not given)", "growth": "104%"}, {"smiles": "Cc1c(O)nc(N)[nH]c1=O", "growth": "118%"}, {"smiles": "Clc1ccc2sc(-c3ccccc3)nc2c1", "growth": "101%"}, {"smiles": "CCN(CC)C(=S)SCCO", "growth": "107%"}, {"smiles": "CCOC(=O)c1ccncc1", "growth": "111%"}, {"smiles": "CNc1ccc(O)cc1", "growth": "135% and 119%"}, {"smiles": "O=C(N=C1C(=O)C2(CCCCC2)C2(N=C(c3ccccc3)OC2=O)C12CCCCC2)c1ccccc1", "note": "(stereo not given)", "growth": "75%"}, {"smiles": "CCCC(=O)Oc1ccc2ccccc2c1", "growth": "106%"}, {"smiles": "CC1=CC(=O)c2cccc(NC3=NCCO3)c21", "growth": "104%"}, {"smiles": "O=P(O)(O)OC1C(OP(=O)(O)O)C(OP(=O)(O)O)C(OP(=O)(O)O)C(OP(=O)(O)O)C1OP(=O)(O)O.[Cu+2]", "note": "(stereo not given)", "growth": "86.9%"}, {"smiles": "COC(=O)c1nc(N)nc(C(=O)OC)c1C(=O)c1cccc2ccccc12", "growth": "117%"}, {"smiles": "CCCCCCC(C)CC1=C(O)c2ccccc2C(=O)C1=O", "note": "(stereo not given)", "growth": "41.5%"}, {"smiles": "O=C(O)/C=C/C=C/c1ccccc1", "growth": "105% and 110%"}, {"smiles": "CC(=O)c1cccc(OC(=O)c2ccccc2)c1", "growth": "114%"}, {"smiles": "O=[N+]([O-])c1ccc(N/N=C/C2CCCCCC2)c([N+](=O)[O-])c1", "growth": "91%"}, {"smiles": "O=C(Nc1ccccc1)OCC(CN1CCCCC1)OC(=O)Nc1ccccc1", "note": "(stereo not given)", "growth": "68.8% and 98.3%"}, {"smiles": "CS(=O)(=O)OCC1NC(=O)C(COS(C)(=O)=O)NC1=O", "note": "(stereo not given)", "growth": "63.4% and 57.5%"}, {"smiles": "COc1ccc2oc3c(ccc[n+]3C)c(=O)c2c1", "growth": "108%"}, {"smiles": "O=[N+]([O-])c1ccc(NC(c2ccccc2)c2ccc3cccnc3c2O)cc1", "note": "(stereo not given)", "growth": "10.9%"}, {"smiles": "CCOc1ccc(/C=C\\C(=O)O)cc1", "growth": "101%"}, {"smiles": "Oc1ccc(O)c(-c2ccccc2)c1", "growth": "47%"}, {"smiles": "CCN(CC)CCO/N=C1\\CC(c2ccc(OC)c(OC)c2)Oc2ccccc21", "note": "(stereo not given)", "growth": "88.8%"}, {"smiles": "Cc1ccc([N+](=O)[O-])cc1Br", "growth": "113%"}, {"smiles": "CCOC(=O)c1ccc(C(=N)N)cc1", "growth": "107%"}, {"smiles": "CCN(CC)C(CC(=O)c1ccccc1)C(=O)c1ccccc1", "note": "(stereo not given)", "growth": "110%"}, {"smiles": "Cc1ccc(S(=O)(=O)n2ccnc2)cc1", "growth": "75.5%"}]}]}
